The list is not random: actives were taken first. Their share in the collection is about 20%.
HCMV inh – human cytomegalovirus inhibition; HFF cells, HCMV-luciferase reporter, 72 h; active compounds read low; activity change, negative = inhibition, % at 57.5 µM; 410,000 tested, 4.5% active; in the data active = activity change below about -60%; inconclusive = no clear call, values can overlap the other calls; inactive = above about -39%; note: % is set by controls: 0 for no effect and ±100 for the full control effect
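Compounds were evaluated in HFFs infected with an HCMV luciferase reporter virus (MOI 1 PFU/cell). Luciferase in lysates collected 72 h post infection served as the replication measure.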
Pf growth 96h – inhibits malaria parasite growth, 96 h; Potency, µM (doses to about 28.7 µM), inactives show top-dose activity change, negative = inhibition, actives largely listed as inhibitors; P. falciparum luciferase reporter growth, 96 h; AID 504834; 320,000 tested, 6.9% active; note: potency is the fitted concentration of half-maximal effect; % is set by controls: 0 for no effect and ±100 for the full control effect
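P. falciparum expressing integrated firefly luciferase, in erythrocytes at 2% hematocrit, 0.05% parasitemia, incubated with compounds 96 h at 37 C, 5% CO2. Growth inhibition read as loss of luminescence; two-generation exposure targets delayed-death apicoplast inhibitors.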
Pf growth 48h – inhibits P. falciparum growth in the first generation, 48 h; AID 504832; Potency, µM (titrated, usually from 28.7 µM), for the others: at the top dose activity change, negative = inhibition, most hits filed as inhibitors; 310,000 tested, 5.9% active; P. falciparum luciferase growth in erythrocytes, 48 h; note: potency is the fitted concentration of half-maximal effect; % is set by controls: 0 for no effect and ±100 for the full control effect
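Luciferase-expressing P. falciparum in infected erythrocytes (2% hematocrit, 0.1% parasitemia final) in RPMI 1640/0.5% Albumax were exposed to compound for 48 hours at 37 C, 5% CO2; growth read as luminescence.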
Shiga toxin inh – blocks Shiga toxin action in Vero cells; Vero cells, Shiga toxin protein synthesis inhibition reporter; inhibition, % at 38.7 µM; 290,000 tested, 9.2% active; AID 2315; in the data active = inhibition mostly above about 28%, no sharp cut-off; inactive = mostly below about 43%; note: 0% is about no effect
Cycloheximide cs – counter-screen hit for Shiga toxin inhibitors, cycloheximide | cell reporter, cycloheximide protein synthesis inhibition counterscreen | 300,000 tested, 12% active | max response, %; in the data active = max response mostly above about 13%, no sharp cut-off; inactive = mostly below about 14%; note: read at 38.3 µM for the half of the compounds with a filed dose; 0% is about no effect
Numbers without * were called inactive; ? = inconclusive; . = not tested or not shown; ! = repeats disagree. Unless noted, calls come from the whole dose curve; as a rule, active = well fitted inhibition curve with a large enough effect; inconclusive = small, poorly fitted or top-dose-only effect, or another doubt; inactive = no such curve, though single readings can be large or run the other way.

SMILES	HCMV inh	Pf growth 96h	Pf growth 48h	Shiga toxin inh	Cycloheximide cs
Cc1ccc(C)c(S(=O)(=O)N2CCCOC2CNC(=O)C(=O)NCCc2ccco2)c1 (centres undefined)	-12	13µM*	-5%	-1	14
COCCCn1c(=N)c(S(=O)(=O)c2ccccc2)cc2c(=O)n3cc(C)ccc3nc21	3	.	.	.	.
O=C(c1cc(-c2ccc(Cl)cc2Cl)on1)N1CCCC1	-20	?	51%	89*	23*
CCOc1ccccc1N(CC(=O)Nc1cccc(OC)c1)S(=O)(=O)c1ccccc1	-107*	-1%	?	-7	-4
S=c1[nH]c(-c2ccccc2)cn1-c1ccccc1	61	?	-19%	21	16
O=C1NC(=O)C(=CN2CCc3ccccc32)C(=O)N1	-20	42%	12%	15	0
O=c1[nH]c(N2CCN(Cc3ccccc3)CC2)nc2c1CCC2	2	0%	14%	-9	1
Cc1ccc(-c2ccnc(-c3ccc(O)cc3)n2)cc1	-18	171%	265%	80*	31*
CCC(C)c1ccc(NC(=S)NCc2cccs2)cc1 (centres undefined)	47	25%	0%	76*	23*
CC1C/C(=N\NC(=O)c2cccnc2)CC(C)(C)C1 (centres undefined)	-34	5%	13%	65	18*
CCOC(=O)c1ccc(NC(=O)c2ccccc2C)cc1	-2	-26%	19%	86*	53*
COc1ccc(CCNCC(=O)Nc2ccccc2C(F)(F)F)cc1	?	-28%	13µM*	-1	-2
Cc1ccccc1OCC(=O)NNC(=O)c1ccoc1C	-2	-12%	-17%	.	.
CN(C(=O)CSc1nnc(C(F)(F)F)n1N)C1CCS(=O)(=O)C1 (centres undefined)	-10	6%	23%	-8	-2
O=C(COc1ccccc1Cl)NCC1(N2CCOCC2)CCCCC1	-100*	.	.	.	.
Cc1ccc(S(=O)(=O)NCc2nc3cccnc3n2Cc2ccccc2Cl)c(C)c1	-25	.	.	.	.
COc1cc(CNc2cccc3[nH]c(C(F)(F)F)nc23)cc(OC)c1	?	24%	2.1µM*	18	6
COC(=O)c1sccc1NC(=O)Nc1cccc(C(C)=O)c1	-3	304%	111%	-7	2
CC(C)(C)n1cnc2cc(NCc3cccs3)ccc21	49	-18%	196%	120*	30*
CCOc1cc(C#N)c(-n2nnc3c(sc4nc(C)cc(C)c43)c2=O)cc1OCC	2	.	.	.	.
CCOC(=O)c1sc(=S)n(-c2cc(OC)ccc2OC)c1N	-9	9.3µM*	-8%	-3	13
O=C(CNC(=S)N(Cc1ccccc1)Cc1cccnc1)N1CCOCC1	-25	38%	-8%	-10	3
Cc1cc(NC(=O)C(C)C)ncc1NC(=O)c1ccco1	20	39%	10%	5	11
Cc1cccc(NS(=O)(=O)c2ccc(Cl)c(C(=O)Nc3ccccc3C)c2)c1	-14	.	.	.	.
Cc1ccccc1N=C1SCCN1C(=O)CN1C(=O)NC2(CCCC2)C1=O	-19	-3%	?	.	.
SMILES	HCMV inh	Pf growth 96h	Pf growth 48h	Shiga toxin inh	Cycloheximide cs
CC(C)C[C@H]1CN([C@@H](Cc2ccccc2)CN2CCC[C@H]2CN2C(=O)C(=O)NC[C@@H]2Cc2ccc(O)cc2)C(=O)C(=O)N1CC1CCCCCC1	-87*	.	.	.	.
COc1cc(OC)cc(C(=O)NCC(=O)OCC(=O)NCc2ccco2)c1	12	.	.	.	.
O=C(Nc1ccc([N+](=O)[O-])cc1)c1cc(-c2ccccn2)nc2c(Cl)cccc12	-32	15µM*	18%	-5	-2
O=C(CSc1ncn[nH]1)NCCc1ccc(Cl)cc1	-17	21%	10%	-8	-2
CCOc1ccc(N(CC)C(=O)COc2cc(=O)n(CC)c3ccccc23)cc1	-95*	?	?	-4	-3
COc1cccc(OCc2cc(C(=O)NCc3ccccn3)no2)c1	39	61%	18%	70*	62*
N#Cc1c(SCC(=O)N2CCCCC2)nsc1SCC(=O)N1CCCCC1	-38	0%	15µM*	-4	-2
Cc1cccc(N(CC(=O)NCc2ccco2)C(=O)CCC(=O)Nc2ccccn2)c1C	6	1.9µM*	0%	33	10
COc1ccc(-c2cn(-c3ccc(C)c(C)c3)c(=S)[nH]2)cc1OC	?	2%	13µM*	67	11
CCc1cc(=O)oc2cc(OCC(=O)O)c(Cl)cc12	-17	.	7%	-2	-1
Cn1c(=O)cc(SCC(=O)Nc2ccc3c(c2)OCO3)c2ccccc21	109	2.9µM*	31%	-17	-6
O=C(N/N=C/c1cccnc1)C1CC1(c1ccccc1)c1ccccc1 (centres undefined)	-67*	-4%	?	-9	-9
Cc1ccccc1-c1nc2cc(NC(=O)Cc3ccc(Cl)cc3)ccc2o1	-28	.	.	.	.
OC(c1cc(-c2ccc(C(F)(F)F)cc2)nc(C(F)(F)F)c1)C1CCCCN1 (centres undefined)	-102*	0.0083µM*	0.1µM*	-13	-10
Cc1ccc(OCC(=O)Nc2ccc3c(c2)C(=O)NC3=O)cc1	11	?	5%	16	9
Cc1cc(C(=O)COC(=O)c2ccc3c(c2)OCO3)c(C)n1Cc1cccs1	-19	100%	129%	128*	54*

Bioassay records deposited in PubChem BioAssay by National Center for Advancing Translational Sciences (NCATS).
